Drawing on PubChem BioAssay (NCATS), this text covers Potency and outcome for nine compounds.

A short description of assay [1]: Validation screen for small molecules that induce DNA re-replication in MCF 10A normal breast cells (AID 463097). Also: nearly all actives have a fitted effect of over 60% in size. Also: potency is read from the fitted curve at half-maximal effect. Summed up: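 MCF 10A cells exposed to compound 48 hr at 37 C, 5% CO2, then Hoechst-stained 40 min. Laser-scanning imaging of nuclear DNA content (405 nm ex, 500-530 nm em); re-replication scored as rise in nuclei with elevated fluorescence intensity.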

Assay [2] in a line: Quantitative high throughput screen for delayed death inhibitors of the malarial parasite plastid, 96 hour incubation (AID 488745). Also: nearly all actives have a fitted effect of over 70% in size. Also: potency is read from the fitted curve at half-maximal effect. Put shortly: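 Luciferase-expressing P. falciparum, infected RBCs 2% Hct/0.1% parasitemia (final); 96 h cpd exposure, 37 C, 5% CO2; RPMI 1640 + 0.5% Albumax, bicarbonate, gentamycin. Readout: luminescence loss = growth inhibition.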
Assay [3] is described as follows: Quantitative high throughput screen for delayed death inhibitors of the malarial parasite plastid, 48 hour incubation (AID 488752). Also: nearly all actives have a fitted effect of over 65% in size. Also: potency is read from the fitted curve at half-maximal effect. Put shortly:
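Luciferase-expressing P. falciparum in RBCs, 2% Hct, 0.1% parasitemia final; RPMI 1640 + 0.5% Albumax; 48 h, 37 C, 5% CO2; luminescence readout, signal drop = growth inhibition.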

The target of assay [4] is M-phase phosphoprotein 8 (Homo sapiens) (UniProt Q99549). Description: qHTS Validation Assay for Inhibitors for MPP8 Chromodomain Interactions with Methylated Histone Tails (AID 488949). Also: nearly all actives have a fitted effect of over 55% in size. Also: potency is read from the fitted curve at half-maximal effect. Summed up: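 MPP8 (50 nM) was pre-bound to 50 nM biotinylated H3(1-18)K9me3 peptide in PBS pH 7.4 with 0.01% Tween-20. Compounds were then added for 30 min at room temperature, and complex disruption was read by AlphaScreen with streptavidin donor and nickel-chelate acceptor beads.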
Sequence of M-phase phosphoprotein 8 (Homo sapiens) (Q99549 whole entry, looked up): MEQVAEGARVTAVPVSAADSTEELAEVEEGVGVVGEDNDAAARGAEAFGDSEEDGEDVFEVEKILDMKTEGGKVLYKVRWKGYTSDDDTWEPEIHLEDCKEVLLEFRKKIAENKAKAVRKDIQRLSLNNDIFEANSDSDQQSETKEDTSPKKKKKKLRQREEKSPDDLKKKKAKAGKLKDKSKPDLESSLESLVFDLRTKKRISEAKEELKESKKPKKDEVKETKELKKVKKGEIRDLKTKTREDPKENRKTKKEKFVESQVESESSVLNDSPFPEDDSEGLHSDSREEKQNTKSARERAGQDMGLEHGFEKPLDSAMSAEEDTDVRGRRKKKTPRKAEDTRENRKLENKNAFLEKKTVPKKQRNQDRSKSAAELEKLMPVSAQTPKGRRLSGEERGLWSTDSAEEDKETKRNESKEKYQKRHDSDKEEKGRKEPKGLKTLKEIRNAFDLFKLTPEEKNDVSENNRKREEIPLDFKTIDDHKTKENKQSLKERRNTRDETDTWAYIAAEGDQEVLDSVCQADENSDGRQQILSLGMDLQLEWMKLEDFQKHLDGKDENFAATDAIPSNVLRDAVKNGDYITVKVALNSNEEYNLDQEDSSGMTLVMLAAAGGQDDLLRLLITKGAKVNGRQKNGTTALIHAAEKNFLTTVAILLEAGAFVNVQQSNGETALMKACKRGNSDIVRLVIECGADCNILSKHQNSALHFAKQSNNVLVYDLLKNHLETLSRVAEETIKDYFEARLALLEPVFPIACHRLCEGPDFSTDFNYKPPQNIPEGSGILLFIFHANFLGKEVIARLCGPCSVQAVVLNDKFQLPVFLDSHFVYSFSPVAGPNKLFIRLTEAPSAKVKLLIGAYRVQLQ
Background: qHTS replaces the single test concentration by a dilution series.

The target in assay [5] is Transient receptor potential cation channel subfamily V member 1 (Homo sapiens) (UniProt Q8NER1). Description: HTS Assay for Compounds that Act as Enhancers of the Vanilloid Receptor 1 (AID 488979). Put shortly:
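TRPV1-expressing cells loaded with Fluo-8 calcium dye; compounds added and calcium influx read kinetically for 3 min (agonist phase), then capsaicin at EC20 added and read 2 min more for enhancement. Fluorescence ex 480/em 520 nm.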

Assay [6] deals with Thyrotropin receptor (Homo sapiens) (UniProt P16473). Kind of assay: qHTS Assay for Antagonists of the Thyroid Stimulating Hormone Receptor (AID 488980). Also: series mostly up to about 58 µM. Summed up: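 TSHR-transfected HEK293 cells (2000/well) in HEPES-buffered HBSS with 70 uM RO 20-1724 were stimulated with 4 nM TSH (EC80, final) in the presence of compound. cAMP was measured by HTRF competition after lysis and 30 min at RT.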

In assay [7] the target is Ubiquitin carboxyl-terminal hydrolase 2 (Homo sapiens) (UniProt O75604). Kind of assay: qHTS Validation Assay for Inhibitors of Ubiquitin-specific Protease USP2a Using CHOP2 as the Reporter (AID 463106). Put shortly: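 Inhibition is expressed relative to NEM as the full-inhibition control, with concentration-response curves classed by fit quality, magnitude and activity. Enzyme (USP2 core, 10nM) meets 25nM Ub-CHOP2 after compound preincubation; readings are taken at 60min.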
Sequence of Ubiquitin carboxyl-terminal hydrolase 2 (Homo sapiens) (O75604 whole entry, looked up): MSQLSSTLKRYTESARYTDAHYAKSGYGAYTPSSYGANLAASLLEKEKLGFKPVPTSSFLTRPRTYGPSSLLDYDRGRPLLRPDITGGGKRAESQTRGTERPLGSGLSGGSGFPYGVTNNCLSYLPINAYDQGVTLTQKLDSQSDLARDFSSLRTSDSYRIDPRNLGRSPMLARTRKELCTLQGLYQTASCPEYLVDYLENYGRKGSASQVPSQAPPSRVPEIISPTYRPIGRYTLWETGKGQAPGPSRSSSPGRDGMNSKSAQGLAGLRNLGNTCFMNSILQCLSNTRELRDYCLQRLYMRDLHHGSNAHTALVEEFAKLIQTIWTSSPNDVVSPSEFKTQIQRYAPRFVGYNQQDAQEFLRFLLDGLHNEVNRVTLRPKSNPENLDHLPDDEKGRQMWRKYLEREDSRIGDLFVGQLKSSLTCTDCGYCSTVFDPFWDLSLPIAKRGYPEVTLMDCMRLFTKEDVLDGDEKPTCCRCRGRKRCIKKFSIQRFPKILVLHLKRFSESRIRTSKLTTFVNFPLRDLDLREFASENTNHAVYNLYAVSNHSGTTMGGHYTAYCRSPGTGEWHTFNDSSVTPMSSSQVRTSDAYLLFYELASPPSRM

The target in assay [8] is DNA polymerase III PolC-type (Bacillus subtilis (strain 168)) (UniProt P13267). Description: qHTS Validation Assay for the Inhibitors of DNA Replication in Gram-Positive Bacteria (AID 485295).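 Also: PicoGreen fluorescence of double-stranded DNA made on primed circular M13 template; series mostly up to about 57 µM.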 Put shortly:
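Reconstituted B. subtilis Pol III holoenzyme (PolC, beta clamp, SSB, primase) preincubated with compound, then M13Gori single-stranded circular template with dNTPs/NTPs added; room temperature reaction. Stopped with EDTA/PicoGreen; dsDNA fluorescence read, EDTA as full-inhibition control.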

Assay [9] concerns the target Tumor susceptibility gene 101 protein (Homo sapiens) (UniProt Q99816). Kind of assay: qHTS Validation Assay for Iinhibitors of HIV-1 Budding by Blocking the Interaction of PTAP/TSG101 (AID 485342; calls by dose curve). Put shortly: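 Tsg101 binding domain (10 uM) with FITC-labeled PTAP peptide (50 nM) in HEPES pH 7.5 buffer, 20 min at r.t. with compounds. Binding measured by fluorescence polarization.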

In assay [10] the target is Beta-2 adrenergic receptor (Homo sapiens) (UniProt P07550). Kind of assay: qHTS validation assay of beta-arrestin-biased ligands of beta2-adrenergic receptor (AID 485366). Put shortly: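 Compound series up to 46 microM applied to beta2-AR/beta-arrestin Tango cells, 18 hr, 37 degrees C, 5% CO2. Read-out: tTA-driven luciferase luminescence, converted to %Activity; concentration-response curves assigned curve classes.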

Assay [11] has as its target ATP-dependent 6-phosphofructokinase (Trypanosoma brucei brucei) (UniProt O15648). Description: qHTS Validation Assay to Find Inhibitors of T. brucei phosphofructokinase (AID 485368). Also: potency is read from the fitted curve at half-maximal effect. Put shortly: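 qHTS format, up to 57 uM. PFK 1.25 nM; F6P 0.5 mM; ATP 0.1 mM; 5 mM MgCl2, 0.01% Tween20, 0.1% BSA; 0.1 M TEA pH 8.0; 45 min RT; ADP-Glo readout; no-enzyme control = full inhibition.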

The target in assay [12] is Thioredoxin reductase 1, cytoplasmic (Rattus norvegicus) (UniProt O89049). Description: qHTS Assay for Substrates of Mammalian Selenoprotein Thioredoxin Reductase 1 (TrxR1) (AID 488772).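 Also: series mostly up to about 57 µM; a drop in NADPH fluorescence below the no-compound background marks a TrxR1 substrate.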 Put shortly: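 In this dual-purpose format, potential substrates are identified from the first fluorescence read after selenite addition, not from the 8-minute delta. Rat enzyme is preincubated with NADPH and then with compound at ~22 deg C.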

Assay [13] has the same target. Description: qHTS Assay for Inhibitors of Mammalian Selenoprotein Thioredoxin Reductase 1 (TrxR1) (AID 488773). Also: nearly all actives have a fitted effect of over 40% in size. Also: potency is read from the fitted curve at half-maximal effect. As to conditions: Potency: inhibition. Summed up:
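Inhibition is scored from the loss of NADPH fluorescence between first and last reads of an 8-min kinetic run. Selenite (400 uM) was the substrate, added after 15 min compound preincubation at room temperature.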

For assay [14], the target named is Flap endonuclease 1 (Homo sapiens) (UniProt P39748). Description: qHTS Validation Assay for the Inhibitors of Human Flap endonuclease 1 (FEN1) (AID 488816). Put shortly:
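Steps: add FEN1 (10 nM reagent) or buffer only; pin compounds; hold 15 min at room temperature; start with substrate, 50 nM final; read at 0 and 15 min; correct, normalize and fit a four-parameter Hill curve.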

The target of assay [15] is Chromobox protein homolog 1 (Homo sapiens) (UniProt P83916). Description: qHTS Validation Assay for Inhibitors of HP1-beta Chromodomain Interactions with Methylated Histone Tails (AID 488953). Also: nearly all actives have a fitted effect of over 50% in size. Also: potency is read from the fitted curve at half-maximal effect. Put shortly:
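AlphaScreen proximity readout: streptavidin donor and Ni-chelate acceptor beads, 10 ug/mL final, 30 min dark, RT. Complex of 50 nM HP1-beta and 50 nM b-H3(1-18)K9me3 formed 30 min, then compound-treated 30 min; PBS pH 7.4/0.01% Tween-20.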

In assay [16] the target is Methanococcus maripaludis chaperonin (MmCpn) (UniProt Q6LX38). Kind of assay: High-Throughput Screening for Modulators of Cytosolic Chaperonin Activity: MmCpn Primary Screen (AID 488978).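 Also: 50 nM MmCpn enzyme hydrolysing 30 µM ATP at 37 °C.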 Summed up: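 MmCpn at 50 nM final was preincubated 5 min at RT with compound. ATP was then added at 30 uM final for 10 min at 37 C. ADP formed was detected by Transcreener HTRF (665/590 nm).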

Assay [17] in a line: High Content Imaging Cell-Based qHTS for Inhibitors of the mTORC1 Signaling Pathway in MEF Cells (AID 2667).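 Also: Tsc2-/- p53-/- MEFs stably re-expressing wild-type Tsc2 exposed 24 h; series mostly up to about 38 µM.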 Summed up: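 Fixed-cell imaging of phospho-S6 (Ser235/236, Alexa-488) after 24 hrs of compound treatment at 37 degree Celsius. Signal was normalized to Hoechst, and thresholds from the highest and lowest wells split cells into % active versus % non-active.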
The nature of assay [18]: Cytometry Cell-Based qHTS for Inhibitors of the mTORC1 Signaling Pathway in MEF cells (AID 2668).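 Also: Tsc2-/- p53-/- mouse embryonic fibroblasts stably re-expressing wild-type Tsc2; percent cells positive for phospho-rpS6 Ser235/236 relative to propidium iodide stain; series mostly up to about 38 µM.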 Put shortly: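 MEFs (Tsc2-/-, p53-/- stably expressing WT Tsc2) treated 24 h at 37 degree Celsius, fixed, stained with Alexa-488 anti-phospho-rpS6 Ser235/236 and propidium iodide; Acumen laser scanning. Reported as % positive cells, phospho-S6 normalized to PI.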
The target in assay [19] is D(1A) dopamine receptor (Homo sapiens) (UniProt P21728). Kind of assay: HTS Assay for Allosteric Agonists of the Human D1 Dopamine Receptor: Primary Screen for Antagonists (AID 488983).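 Also: calcium flux response to an EC80 dopamine challenge measured with no-wash dye; nearly all actives have a fitted effect of over 65% in size.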 Put shortly:
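Calcium flux readout, no-wash dye, inducible HEK293 T-REx D1 line (force-coupled). Compound added after 10 s baseline, 180 s kinetic read; then dopamine at EC80, further 180 s read.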

Assay [20] can be described thus: qHTS Validation Assay to Find Inhibitors of Chronic Active B-Cell Receptor Signaling (AID 485345; active = well fitted curve in the direction sought with a large enough effect in the main read-out, with a control signal flat, not every such curve was filed as active). Summed up: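 TMD8 ABC-DLBCL cells with dox-inducible green luciferase–IκBα fusion and red native luciferase; compounds 46 uM–3 nM, 4 h at 37C with doxycycline in 0.5% FBS IMDM. Green/red ratio normalized to basal and 10 uM MG-132.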

SMILES strings stand for the structures. Inconclusive results are not listed. Some compounds were tested as several samples or in several runs, with calls that do not always agree. Active and inactive are the calls of the source. Unless noted, calls follow the shape of the dose curve; as a rule, active = well fitted curve in the direction sought with a large enough effect; inconclusive = small, poorly fitted or top-dose-only effect, or another doubt; inactive = no such curve, though single readings can be large; an effect the other way counts as inactive or inconclusive.

Sequence of DNA polymerase III PolC-type (Bacillus subtilis (strain 168)) (P13267 whole entry, looked up): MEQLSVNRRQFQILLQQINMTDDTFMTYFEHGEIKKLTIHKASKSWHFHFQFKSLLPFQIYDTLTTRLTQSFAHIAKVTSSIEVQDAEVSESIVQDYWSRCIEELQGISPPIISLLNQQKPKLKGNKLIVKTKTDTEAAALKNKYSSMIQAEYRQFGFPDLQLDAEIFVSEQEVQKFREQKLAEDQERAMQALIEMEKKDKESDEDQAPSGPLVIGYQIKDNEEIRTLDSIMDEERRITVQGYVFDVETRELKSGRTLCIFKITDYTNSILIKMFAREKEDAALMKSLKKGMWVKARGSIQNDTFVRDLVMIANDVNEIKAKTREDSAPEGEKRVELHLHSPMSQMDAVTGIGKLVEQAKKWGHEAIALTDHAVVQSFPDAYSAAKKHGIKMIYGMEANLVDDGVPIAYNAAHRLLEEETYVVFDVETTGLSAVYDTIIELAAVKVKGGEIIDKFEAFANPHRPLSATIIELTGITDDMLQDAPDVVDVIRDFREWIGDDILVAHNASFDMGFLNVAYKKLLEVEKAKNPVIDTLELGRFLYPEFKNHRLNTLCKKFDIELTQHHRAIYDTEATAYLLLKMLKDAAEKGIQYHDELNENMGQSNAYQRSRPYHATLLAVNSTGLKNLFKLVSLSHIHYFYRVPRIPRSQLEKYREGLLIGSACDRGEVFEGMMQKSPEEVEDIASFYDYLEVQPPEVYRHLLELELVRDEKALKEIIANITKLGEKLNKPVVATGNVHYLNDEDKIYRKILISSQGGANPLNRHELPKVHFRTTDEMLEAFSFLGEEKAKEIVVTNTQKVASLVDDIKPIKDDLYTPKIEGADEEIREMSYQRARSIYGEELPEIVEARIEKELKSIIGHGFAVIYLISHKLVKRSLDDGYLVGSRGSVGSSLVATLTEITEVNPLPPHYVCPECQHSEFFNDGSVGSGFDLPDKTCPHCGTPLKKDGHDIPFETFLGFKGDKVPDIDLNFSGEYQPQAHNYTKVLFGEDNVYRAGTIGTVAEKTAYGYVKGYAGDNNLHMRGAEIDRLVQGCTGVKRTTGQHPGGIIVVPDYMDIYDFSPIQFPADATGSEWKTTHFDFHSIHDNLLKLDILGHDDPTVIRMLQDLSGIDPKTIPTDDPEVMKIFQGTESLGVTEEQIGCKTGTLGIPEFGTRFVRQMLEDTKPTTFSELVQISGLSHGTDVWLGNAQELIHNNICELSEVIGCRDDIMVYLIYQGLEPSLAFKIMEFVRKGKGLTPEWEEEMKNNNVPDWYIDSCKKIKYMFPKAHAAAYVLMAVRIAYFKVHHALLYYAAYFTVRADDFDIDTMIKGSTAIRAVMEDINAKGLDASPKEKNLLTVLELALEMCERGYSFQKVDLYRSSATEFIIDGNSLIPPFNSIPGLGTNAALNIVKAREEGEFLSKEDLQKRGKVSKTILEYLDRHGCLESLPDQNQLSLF
Sequence of ATP-dependent 6-phosphofructokinase (Trypanosoma brucei brucei) (O15648 whole entry, looked up): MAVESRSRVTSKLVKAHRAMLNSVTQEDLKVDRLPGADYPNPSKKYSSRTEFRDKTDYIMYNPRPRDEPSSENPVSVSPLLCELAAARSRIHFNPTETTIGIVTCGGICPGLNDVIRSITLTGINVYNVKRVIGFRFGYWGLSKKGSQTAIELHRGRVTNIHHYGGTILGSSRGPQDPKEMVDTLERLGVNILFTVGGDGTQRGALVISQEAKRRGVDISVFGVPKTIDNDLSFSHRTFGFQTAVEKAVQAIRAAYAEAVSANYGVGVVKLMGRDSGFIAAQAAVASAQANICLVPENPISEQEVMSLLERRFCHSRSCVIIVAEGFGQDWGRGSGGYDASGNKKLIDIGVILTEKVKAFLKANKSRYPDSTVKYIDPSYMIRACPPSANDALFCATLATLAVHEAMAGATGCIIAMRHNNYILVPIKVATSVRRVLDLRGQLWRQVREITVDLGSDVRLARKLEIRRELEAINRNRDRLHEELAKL
Sequence of Chromobox protein homolog 1 (Homo sapiens) (P83916 whole entry, looked up): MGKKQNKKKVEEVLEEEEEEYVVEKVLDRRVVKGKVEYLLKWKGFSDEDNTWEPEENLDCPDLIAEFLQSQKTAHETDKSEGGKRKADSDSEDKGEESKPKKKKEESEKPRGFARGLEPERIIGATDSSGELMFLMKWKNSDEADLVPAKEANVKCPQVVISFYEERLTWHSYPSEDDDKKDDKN
Sequence of D(1A) dopamine receptor (Homo sapiens) (P21728 whole entry, looked up): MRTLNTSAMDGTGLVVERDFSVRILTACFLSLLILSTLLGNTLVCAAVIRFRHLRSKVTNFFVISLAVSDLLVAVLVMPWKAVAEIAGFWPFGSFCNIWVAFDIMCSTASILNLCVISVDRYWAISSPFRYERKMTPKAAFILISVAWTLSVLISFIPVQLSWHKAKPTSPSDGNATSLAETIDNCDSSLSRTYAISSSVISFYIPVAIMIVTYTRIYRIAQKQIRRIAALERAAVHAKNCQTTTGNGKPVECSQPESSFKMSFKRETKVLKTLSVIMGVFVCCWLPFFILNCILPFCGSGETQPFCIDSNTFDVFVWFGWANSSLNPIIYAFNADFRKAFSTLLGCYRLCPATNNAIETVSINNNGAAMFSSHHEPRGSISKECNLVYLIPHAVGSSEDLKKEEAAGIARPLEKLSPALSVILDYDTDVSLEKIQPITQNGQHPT
Sequence of Transient receptor potential cation channel subfamily V member 1 (Homo sapiens) (Q8NER1 whole entry, looked up): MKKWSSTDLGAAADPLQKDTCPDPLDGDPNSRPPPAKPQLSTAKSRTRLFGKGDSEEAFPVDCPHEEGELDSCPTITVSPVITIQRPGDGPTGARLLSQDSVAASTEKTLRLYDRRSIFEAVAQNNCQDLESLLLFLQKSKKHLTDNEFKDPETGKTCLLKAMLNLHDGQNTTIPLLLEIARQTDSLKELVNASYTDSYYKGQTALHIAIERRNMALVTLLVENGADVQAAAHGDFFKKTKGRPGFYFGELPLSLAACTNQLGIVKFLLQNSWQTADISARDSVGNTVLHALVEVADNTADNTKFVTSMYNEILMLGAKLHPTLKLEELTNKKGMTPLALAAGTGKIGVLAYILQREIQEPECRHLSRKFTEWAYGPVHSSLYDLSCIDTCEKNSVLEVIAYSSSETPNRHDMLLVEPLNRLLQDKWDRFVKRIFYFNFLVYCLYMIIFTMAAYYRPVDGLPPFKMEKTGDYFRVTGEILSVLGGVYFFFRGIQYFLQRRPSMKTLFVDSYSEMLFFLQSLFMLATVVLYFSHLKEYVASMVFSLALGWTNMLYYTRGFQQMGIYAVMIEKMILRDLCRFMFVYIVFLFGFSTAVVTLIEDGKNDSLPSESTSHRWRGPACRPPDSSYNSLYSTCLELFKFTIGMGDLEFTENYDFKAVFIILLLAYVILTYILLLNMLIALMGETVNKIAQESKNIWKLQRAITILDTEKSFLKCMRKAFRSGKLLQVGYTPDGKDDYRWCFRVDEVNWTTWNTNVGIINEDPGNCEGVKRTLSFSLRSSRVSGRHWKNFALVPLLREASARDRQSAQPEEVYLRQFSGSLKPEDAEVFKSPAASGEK

As to `C[C@]12CCC(=O)C=C1CC[C@@H]1[C@@H]2[C@@H](O)C[C@@]2(C)[C@H]1CC[C@]2(O)C(=O)COC(=O)CCC(=O)O`, the Potency entry in assay [1], in [2], in assay [3] and in assay [4] was “inactive” in each case. In addition, the outcome in assay [5] and in [6] was inactive.
In the case of `CC(C)N(CCC(=O)c1ccc2ccccc2c1)Cc1ccccc1`, the Potency in assay [1] was 3.55 µM (active); in [11] it was 13.5 µM (active); in [13] it was 7.52 µM (active); in assay [4], 28.2 µM (active) and inactive; in [15] it was 44.7 µM (active). The result in [7], in assay [8], in assay [9], in [10], in [12] and in [14] was inactive. Also, the compound was called inactive in [16] and in assay [6]. Besides, the Potency entry in [2] and in assay [3] was “inactive” throughout.
With `Cc1nn(-c2ccccc2)c(C)c1/C=N/N1CCN(Cc2ccccc2)CC1`, the compound was called inactive in [17], in [18], in [7], in assay [8], in assay [9] and in [10]. Also, the compound was called inactive in assay [12], in assay [14] and in assay [16]. Further, the Potency entry in assay [11], in [13] and in [19] was “inactive” throughout. The Potency in assay [15] was 39.8 µM (active).
On to `NC(N)=NCCCCN=C(N)N`, for which the compound was called inactive in assay [17], in assay [18], in [7], in assay [8], in [9] and in [20]. Also, the compound was called inactive in assay [10], in assay [12], in assay [14], in assay [16], in assay [5] and in assay [6]. Moreover, the Potency result in assay [1], in assay [11], in [2], in assay [3], in [13] and in [4] was “inactive” throughout. The Potency result in assay [15] and in assay [19] was “inactive” in each case.
In the case of `Brc1ccc([C@H]2CN3CCSC3=N2)cc1`, the call in assay [17], in assay [18], in assay [7], in assay [8], in [9] and in assay [20] was inactive. The result in assay [10], in assay [12], in assay [14], in assay [16], in assay [5] and in assay [6] was inactive. Further, the Potency in assay [1] was 7.08 µM (active). For the same compound, the Potency entry in assay [11], in assay [2], in [3], in [13], in [4] and in assay [19] was “inactive” throughout.
Turning to `C[N+](C)(C)CCO`, the call in [17], in assay [18], in assay [7], in assay [8], in assay [9] and in assay [20] was inactive. Besides, the result in [10], in [12], in assay [14], in [16], in [5] and in [6] was inactive. Moreover, the Potency result in [1], in [2], in assay [3], in assay [13], in [4] and in assay [15] was “inactive” throughout. Besides, in [19], the Potency result was “inactive”.
Turning to `Nc1ncnc2n[nH]c(Nc3ccc(F)cc3)c12`, the result in assay [17], in [7], in [8], in assay [9], in [20] and in assay [10] was inactive. The outcome in assay [12], in [14] and in assay [16] was inactive. For the same compound, the Potency entry in assay [11], in assay [13], in assay [4], in assay [15] and in assay [19] was “inactive” throughout.
As to `Cn1cnc2c(NCc3ccccc3)nc(NCCO)nc21`, the compound was classed as inactive in [17], in assay [18], in assay [7], in assay [8], in [9] and in assay [20]. For the same compound, the result in assay [10], in assay [12], in assay [14], in assay [16], in assay [5] and in assay [6] was inactive. For the same compound, the Potency result in assay [1], in assay [11], in assay [13], in assay [4], in [15] and in [19] was “inactive” throughout.
In the case of `CN(C)c1cc2c(Nc3ccc4c(cnn4Cc4ccccc4)c3)ncnc2cn1`, the compound was classed as inactive in assay [17], in assay [7], in assay [8], in assay [9], in [10] and in [12]. Also, the outcome in assay [16], in assay [5] and in assay [6] was inactive. Besides, the Potency in [1] was 3.16 µM (active); in assay [2], 7.38 µM (active); in [3], 4.65 µM (active). The Potency result in [13], in assay [4] and in assay [19] was “inactive” in each case.
